Test results: PubChem BioAssay (NCI)
About 79,000 compounds went through this panel and 15% of them were active in at least one assay; those are over-represented in the sample as a whole. Activity calls are given as the source filed them. No stated cut-off is given here; in the data, active means growth inhibition above about 70%; inactive means the rest.

Experiments:
[1] = NCI Yeast Anticancer Drug Screen. Data for the rad50 strain (AID 155);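 further: 0% = growth of vehicle-only cultures of the same strain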; settings: S. cerevisiae rad50 strain growth inhibition, hits give high values
Outline: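 A DNA repair-deficient yeast mutant serves as the test organism; compound-induced growth inhibition is calculated against vehicle-treated cells.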

[2] = NCI Yeast Anticancer Drug Screen. Data for the mec2-1 strain (AID 157); settings: S. cerevisiae mec2-1 strain, hits give high values
Outline: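 Yeast mec2-1 mutant treated with compound. Readout: growth inhibition vs vehicle controls.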

[3] = NCI Yeast Anticancer Drug Screen. Data for the sgs1 mgt1 strain (AID 161);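 further: 0% = growth of cultures given vehicle only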; settings: S. cerevisiae sgs1 mgt1 strain, hits give high values
Outline: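 Genetically altered yeast, compound exposure, growth inhibition relative to vehicle.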

[4] = NCI Yeast Anticancer Drug Screen. Data for the cln2 rad14 strain (AID 165);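 further: 0% = growth equal to vehicle treated cultures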; settings: S. cerevisiae cln2 rad14 strain, hits give high values
Outline: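 cln2 rad14 yeast strain; compound exposure; growth inhibition read vs vehicle controls.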

[5] = NCI Yeast Anticancer Drug Screen. Data for the bub3 strain (AID 167); settings: S. cerevisiae bub3 mutant strain, hits give high values
Outline: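 Inhibition values come from growth of compound-treated mutant yeast normalised to vehicle-treated controls.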

[6] = NCI Yeast Anticancer Drug Screen. Data for the mlh1 rad18 strain (AID 175); settings: S. cerevisiae mlh1 rad18 strain growth inhibition, hits give high values
Outline: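 Yeast w/ defined DNA-repair lesions; compound exposure; growth vs vehicle controls → % inhibition.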

[7] = at 5.0 µM (retest, dose inferred, filed as 0.5)
[8] = at 50.0 µM (retest, dose inferred, filed as 5.0)

Measured: growth inhibition

O=[n+]1c2ccccc2n([O-])c2cc(Cl)ccc21
active: [1]; [7] 95% | [1]; [8] 99% | [1]; at 50.0 µM 98.7% | [2]; [7] 86% | [2]; [8] 100% | [2]; at 50.0 µM 99.4% | [3]; [7] 77% | [3]; [8] 99% | [3]; at 50.0 µM 99.1% | [4]; [8] 99% | [4]; at 50.0 µM 96.7% | [5]; [7] 95% | [5]; [8] 100% | [5]; at 50.0 µM 98.5% | [6]; [7] 94% | [6]; [8] 99% | [6]; at 50.0 µM 99.1%
inactive: [4]; [7] 48%

O=[N+]([O-])c1ccc(C(Br)c2ccc([N+](=O)[O-])cc2)cc1
active: [1]; [8] 97% | [1]; at 50.0 µM 99.8% | [2]; [8] 100% | [2]; at 50.0 µM 99.8% | [3]; [8] 100% | [3]; at 50.0 µM 99.8% | [4]; [8] 99% | [4]; at 50.0 µM 99.7% | [5]; [8] 100% | [5]; at 50.0 µM 99.7% | [6]; [8] 99% | [6]; at 50.0 µM 99.7%
inactive: [1]; [7] 42% | [2]; [7] 29% | [3]; [7] 65% | [4]; [7] 22% | [5]; [7] 15% | [6]; [7] 54%

Cc1ccc2c(c1)sc(-c1ccc(N(C)C)cc1)[n+]2C
active: [1]; [8] 92% | [1]; at 50.0 µM 90.7% | [2]; [8] 96% | [2]; at 50.0 µM 91.8% | [3]; [8] 98% | [3]; at 50.0 µM 91.8% | [4]; [7] 74% | [4]; [8] 98% | [4]; at 50.0 µM 89.1% | [5]; [8] 98% | [5]; at 50.0 µM 90.8% | [6]; [8] 86% | [6]; at 50.0 µM 90.5%
inactive: [1]; [7] 42% | [2]; [7] 45% | [3]; [7] 45% | [5]; [7] 67% | [6]; [7] 24%

N#Cc1c2ccccc2nc2ccccc12
active: [1]; at 50.0 µM 85.9% | [6]; at 50.0 µM 74.2%
inactive: [1]; [7] 37% | [1]; [8] 45% | [2]; [7] 21% | [2]; [8] 19% | [2]; at 50.0 µM 16.9% | [3]; [7] -1% | [3]; [8] 37% | [3]; at 50.0 µM 30.1% | [4]; [7] 2% | [4]; [8] 3% | [4]; at 50.0 µM 19.6% | [5]; [7] 5% | [5]; [8] 12% | [5]; at 50.0 µM 28.4% | [6]; [7] 1% | [6]; [8] 17%

CCOc1cc(F)c([N+](=O)[O-])cc1[N+](=O)[O-]
inactive: [2]; at 50.0 µM 54.4% | [3]; at 50.0 µM 51.5%
active: [1]; [7] 92% | [1]; [8] 99% | [1]; at 50.0 µM 98.7% | [2]; [7] 94% | [2]; [8] 100% | [3]; [7] 96% | [3]; [8] 99% | [4]; [7] 97% | [4]; [8] 100% | [4]; at 50.0 µM 98.4% | [5]; [7] 91% | [5]; [8] 99% | [5]; at 50.0 µM 99% | [6]; [7] 92% | [6]; [8] 100% | [6]; at 50.0 µM 98.5%

CCCCOS(=O)(=O)c1ccccc1
inactive: [1]; [7] 7% | [1]; [8] -25% | [1]; at 50.0 µM -6% | [2]; [7] 10% | [2]; [8] 1% | [2]; at 50.0 µM -2.6% | [3]; [7] 0% | [3]; [8] 1% | [3]; at 50.0 µM 8.95% | [4]; [7] 5% | [4]; [8] 0% | [4]; at 50.0 µM -23.1% | [5]; [7] -23% | [5]; [8] -6% | [5]; at 50.0 µM 0.8% | [6]; [7] 3% | [6]; [8] 1% | [6]; at 50.0 µM 14.2%

OC(Cc1cc(CC(O)(C(F)(F)F)C(F)(F)F)nc(CC(O)(C(F)(F)F)C(F)(F)F)c1)(C(F)(F)F)C(F)(F)F
inactive: [1]; [7] 8% | [2]; [7] 1% | [3]; [7] -9% | [4]; [7] 29% | [5]; [7] -15% | [6]; [7] 19%
active: [1]; [8] 99% | [1]; at 50.0 µM 99.5% | [2]; [8] 100% | [2]; at 50.0 µM 99.5% | [3]; [8] 99% | [3]; at 50.0 µM 99.4% | [4]; [8] 100% | [4]; at 50.0 µM 97.8% | [5]; [8] 100% | [5]; at 50.0 µM 99.3% | [6]; [8] 99% | [6]; at 50.0 µM 99.5%

NC(=S)N/N=C\c1nccc2c(N)cccc12
active: [1]; [8] 87% | [2]; [8] 89% | [2]; at 50.0 µM 76.7% | [3]; [8] 81% | [3]; at 50.0 µM 74% | [4]; [8] 81% | [5]; [8] 85% | [5]; at 50.0 µM 74.8% | [6]; [8] 85%
inactive: [1]; [7] 6% | [1]; at 50.0 µM 61.4% | [2]; [7] 35% | [3]; [7] 9% | [4]; [7] -12% | [4]; at 50.0 µM 36.4% | [5]; [7] 0% | [6]; [7] 10% | [6]; at 50.0 µM 67.5%

N=C1C=C(N)C(=O)c2ccccc21
inactive: [1]; [7] 29% | [2]; [7] 16% | [2]; [8] 40% | [2]; at 50.0 µM 65.5% | [3]; [7] 25% | [4]; [7] 12% | [4]; [8] 54% | [5]; [7] 31% | [6]; [7] 20%
active: [1]; [8] 87% | [1]; at 50.0 µM 97.5% | [3]; [8] 80% | [3]; at 50.0 µM 93.8% | [4]; at 50.0 µM 75.9% | [5]; [8] 85% | [5]; at 50.0 µM 94.3% | [6]; [8] 83% | [6]; at 50.0 µM 95%

[Cl-].[Rh+3].c1ccc(-c2ccnc3c2ccc2c(-c4ccccc4)ccnc23)cc1.c1ccc(-c2ccnc3c2ccc2c(-c4ccccc4)ccnc23)cc1.c1ccc(-c2ccnc3c2ccc2c(-c4ccccc4)ccnc23)cc1
active: [1]; at 50.0 µM 97.1% | [2]; at 50.0 µM 88.9% | [3]; [8] 87% | [3]; at 50.0 µM 94.5% | [4]; at 50.0 µM 85.7% | [5]; at 50.0 µM 90.8% | [6]; [8] 88% | [6]; at 50.0 µM 95.9%
inactive: [1]; [7] -27% | [1]; [8] 65% | [2]; [7] -15% | [2]; [8] 26% | [3]; [7] -10% | [4]; [7] -4% | [4]; [8] 43% | [5]; [7] -7% | [5]; [8] 38% | [6]; [7] -12%
